PubChem BioAssay (Tox21)
Records with an inconclusive call do not appear. Entries that show only a call come without a potency. The source made the active and inactive calls. Calls follow the shape of the full dose curve.

assay: qHTS assay for small molecule agonists of the antioxidant response element (ARE) signaling pathway - cell viability counter screen (AID 743203); settings: ARE-bla HepG2 viability, CellTiter-Glo luminescence, 16 h; series mostly up to 73.3 µM; also: nearly all actives have a fitted effect of over 55% in size
Excerpt: National Center for Advancing Translational Sciences [NCATS]
NIH Chemical Genomics Center [NCGC]
U.S. Environmental Protection Agency [EPA]
National Institutes of Environmental Health Sciences [NIEHS]
National Toxicology Program [NTP]
U.S. Food and Drug Administration [FDA]
Oxidative stress has been implicated in the pathogenesis of a variety of diseases ranging from cancer to neurodegeneration. The antioxidant response element (ARE) signaling pathway plays an important role in the amelioration of oxidative stress. The CellSensor ARE-bla HepG2 cell line (Invitrogen) can be used for analyzing the Nrf2/antioxidant response signaling pathway. Nrf2 (NF-E2-related factor 2) and Nrf1 are transcription factors that bind to AREs and activate these genes. The CellSensor ARE-bla Hep G2 cell line contains a beta-lactamase reporter gene under control of the Antioxidant Response Element (ARE) stably integrated into HepG2 cells. The activation of the report gene under culture conditions can be detected by fluorescence intensity. This cell line has been used to screen the Tox21 10K compound library to identify agonists that induce oxidative stress. The cytotoxicity of the Tox21 compound library against the ARE-bla cell line was tested in parallel by measuring the cell viability using CellTiter-Glo assay (Promega, Madison, WI) in the same wells.
Tox21 Assay Protocol Summary:
ARE-bla HepG2 cells were dispensed at 2,000 cells/5 ul/well in 1536-well white wall/solid bottom plates using a Multidrop Combi (ThermoFisher Scientific, Waltham, MA) dispenser. After the assay plates were incubated at 37C/5% CO2 for 5 hrs, 23 nL of compounds dissolved in DMSO, positive controls or DMSO only was transferred to the assay plate by a pintool work station (Kalypsys, San Diego, CA). The plates were incubated at 37C/5% CO2 for 16 hrs, followed by addition of 4 ul/well of CellTiter-Glo reagent into the assay plates using a Flying Reagent Dispenser (Aurora Discovery, San Diego, CA). After 30 min incubation at room temperature, the luminescence intensity in the assay plates was measured using a ViewLux (PerkinElmer, Shelton, CT) plate reader.
Potency is read from the fitted curve at half-maximal effect.

SMILES | Potency | viability change, negative = cytotoxic
CN1Cc2cc(C(=O)N3CCC(C4CCNCC4)CC3)ccc2N[C@@H](CC(=O)O)C1=O | inactive | –
OC/C(Br)=C(\Br)CO | inactive | –
Nc1nc(Cl)nc2c1ncn2[C@@H]1O[C@H](CO)[C@@H](O)[C@@H]1F | inactive | –
O=C(CCCN1CCC(O)(c2ccc(Br)cc2)CC1)c1ccc(F)cc1 | 29.8 µM (active) | –
CCOC(=O)c1ccccc1C | inactive | –
CSc1ccc(Oc2ccc(S(N)(=O)=O)cc2CN(C)C)cc1C | inactive | –
CC(=O)[C@H]1CC[C@H]2[C@@H]3C=CC4=CC(=O)CC[C@@]4(C)[C@@H]3CC[C@]12C | inactive | –
CCCCN(CCCC)C(=S)SSC(=S)N(CCCC)CCCC | inactive | –
CCC(=O)OC/C=C/c1ccccc1 | inactive | –
Fc1c(F)c(F)c(Br)c(F)c1F | inactive | –
CCCCCCCC/C=C\CCCCCCCC(=O)OC | inactive | –
O=C(C(=O)c1ccccc1)c1ccccc1 | inactive | –
CCN(CC)CCNC(=O)c1ccc(NC(C)=O)cc1 | inactive | –
COC(=O)c1cc(S(N)(=O)=O)ccc1OC | inactive | –
CC(=O)Nc1ccc(N)cc1 | inactive | –
CC(=O)OCC(=O)[C@@]12OC(C)(C)O[C@@H]1C[C@H]1[C@@H]3C[C@H](F)C4=CC(=O)C=C[C@]4(C)[C@@]3(F)[C@@H](O)C[C@@]12C | inactive | –
OCCSc1ccccc1 | inactive | –
C=CCOC(=O)/C=C\C(=O)OCC=C | inactive | –
O=C(O)c1cccnc1C(=O)O | inactive | –
C/C=C(\C)C(=O)OCCC(C)CCC=C(C)C (stereo not given) | inactive | –

SMILES | Potency | viability change, negative = cytotoxic
Nc1nccs1 | inactive | –
CC1CC(=O)NN=C1c1ccc(NCC(C)(C)NCC(O)COc2cc(Cl)ccc2C#N)cc1 (stereo not given) | inactive | –
COC(=O)[C@@H]1CC2=CC(=O)CC[C@]2(C)[C@@]23O[C@@H]2C[C@@]2(C)[C@@H](CC[C@@]24CCC(=O)O4)[C@H]13 | inactive | –
CCc1cccc(N(C)C(N)=Nc2cccc3ccccc23)c1 | inactive | –
CC1CN(c2cc3c(cc2F)c(=O)c(C(=O)O)cn3-c2ccc(F)cc2F)CCN1 (stereo not given) | – | -0.948% [at 8.36 µM] (inactive)
C[Si](NC1CCCCC1)(NC1CCCCC1)NC1CCCCC1 | inactive | –
CCOc1cc(N)c(Cl)cc1C(=O)NCC1CN(Cc2ccc(F)cc2)CCO1 (stereo not given) | inactive | –
Cc1ccc(Nc2nccc(N(C)c3ccc4c(C)n(C)nc4c3)n2)cc1S(N)(=O)=O | inactive | –
Cc1ccccc1N1C(=O)c2cc(S(N)(=O)=O)c(Cl)cc2NC1C (stereo not given) | inactive | –
CCCOC(=O)c1ccc(N)cc1 | inactive | –
CC(=O)Nc1ccccc1C | inactive | –
Cc1ccnc2ccccc12 | inactive | –
NC(=O)Cn1c(=O)cc(CCN2CCN(c3nccc4sccc34)CC2)c2ccc(F)cc21 | inactive | –
ON(Cc1ccccc1)Cc1ccccc1 | inactive | –
C[C@]12CCC(=O)C=C1C=C[C@@H]1[C@@H]2CC[C@@]2(C)[C@H]1CC[C@@]21CCC(=O)O1 | inactive | –
CCOC(=O)c1ccccc1OC | inactive | –
CCn1nc(C)c2c1C(=O)NCC(c1ccc(O)cc1)=N2 | inactive | –
O=C(/C=C/c1ccccc1)OCCCc1ccccc1 | inactive | –
CCCCCCCCCCCC[N+](C)(C)CCCS(=O)(=O)[O-] | inactive | –
Fc1ccccc1[C@@H](F)COC1CCC(Nc2ncnc3[nH]ncc23)CC1 (stereo not given in full) | inactive | –
